# Compounds with a hit are over-represented: about 10% of the library has one in this group of screens.
# GPT2 inh: inhibitors of human GPT2 alanine aminotransferase | 100,000 tested, 0.25% active | Potency, µM (top dose mostly 57.7 µM), for the others: top-dose activity change, negative = inhibition, hits mostly inhibitors | Recombinant GPT2, coupled pyruvate oxidase/HRP Amplex Red fluorescence | AID 1671188 | Q8TD30; further: nearly all actives have a fitted effect of over 60% in size
#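 Inhibition is scored from Amplex Red fluorescence generated when pyruvate oxidase and HRP act on pyruvate released by GPT2. Reactions contain 10ng/uL enzyme, 250uM a-KG and 2mM L-alanine and run 30 min at room temperature.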
# HEK293 tox: kills HEK 293 cells; HEK 293 viability, ATP luminescence (CellTiter-Glo), 48-72 h; AID 1345083; 94,000 tested, 6.6% active; Potency, µM (top dose mostly 115 µM), inactives show at the highest dose activity change, negative = cytotoxicity, most hits filed as inhibitors; further: nearly all actives have a fitted effect of over 60% in size
#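 HEK 293 seeded at 250 cells/well receive compound via pintool. After 48 or 72 hr at 37 degree Celsius, 5% CO2 and 95% humidity, CellTiter-Glo is dispensed and luminescence read following 10 min at room temperature.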
# NPR1 antag: antagonists of human natriuretic peptide receptor Npr1; P16066; Potency, µM (doses to about 46.3 µM), for inactives: at the top dose activity change, negative = inhibition, most hits filed as inhibitors; HEK293 hNpr1 GloSensor cGMP, ANP-stimulated luminescence; 76,000 tested, 1.6% active; calls by dose curve; further: nearly all actives have a fitted effect of over 60% in size
# Target sequence (P16066 whole entry, looked up): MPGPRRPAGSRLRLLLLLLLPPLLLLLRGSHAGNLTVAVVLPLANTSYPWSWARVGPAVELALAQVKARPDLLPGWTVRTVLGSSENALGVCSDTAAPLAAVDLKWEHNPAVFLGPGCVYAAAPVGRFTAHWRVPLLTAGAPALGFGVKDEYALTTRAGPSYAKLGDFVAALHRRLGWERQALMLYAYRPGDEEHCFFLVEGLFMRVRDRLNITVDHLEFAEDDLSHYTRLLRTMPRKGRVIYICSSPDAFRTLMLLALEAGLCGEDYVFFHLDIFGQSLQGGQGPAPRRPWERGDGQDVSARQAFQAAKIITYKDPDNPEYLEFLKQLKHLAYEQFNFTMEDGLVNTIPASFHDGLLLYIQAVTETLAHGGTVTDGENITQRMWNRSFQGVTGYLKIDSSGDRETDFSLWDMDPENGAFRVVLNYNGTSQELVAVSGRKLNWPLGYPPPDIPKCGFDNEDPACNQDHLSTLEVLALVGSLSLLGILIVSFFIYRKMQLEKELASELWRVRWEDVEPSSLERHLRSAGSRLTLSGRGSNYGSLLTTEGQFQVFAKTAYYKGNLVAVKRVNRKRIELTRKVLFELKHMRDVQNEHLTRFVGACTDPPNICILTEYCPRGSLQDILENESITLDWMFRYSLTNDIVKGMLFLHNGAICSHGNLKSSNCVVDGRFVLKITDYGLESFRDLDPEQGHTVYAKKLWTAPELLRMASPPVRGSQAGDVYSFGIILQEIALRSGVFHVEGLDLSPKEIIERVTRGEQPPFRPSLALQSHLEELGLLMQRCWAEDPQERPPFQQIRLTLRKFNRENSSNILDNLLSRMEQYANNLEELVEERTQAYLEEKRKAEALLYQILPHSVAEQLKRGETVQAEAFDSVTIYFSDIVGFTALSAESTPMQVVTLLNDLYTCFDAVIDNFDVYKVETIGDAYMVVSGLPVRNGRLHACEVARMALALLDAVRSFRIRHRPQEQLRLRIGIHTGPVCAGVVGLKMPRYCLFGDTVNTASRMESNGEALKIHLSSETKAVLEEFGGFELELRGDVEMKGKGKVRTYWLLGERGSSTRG
#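 Compound pre-incubated 30 min at room temperature on GloSensor-loaded HEK293 cells stably carrying hNpr1 and the pGS-40F cGMP biosensor. Stimulation uses hNppA at 0.1 nM final; luminescence is taken at baseline and 20 min post-agonist.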
# 3T3 cytotox: NIH 3T3 cell cytotoxicity; Potency, µM (top dose mostly 96.7 µM), for the others: at the top dose activity change, negative = cytotoxicity, usual class: inhibitors; NIH 3T3 viability, CellTiter-Glo ATP luminescence, 48-72 h; 94,000 tested, 4.3% active; AID 1345082; further: nearly all actives have a fitted effect of over 55% in size
#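 ATP-dependent luminescence (CellTiter-Glo) served as the viability signal for NIH 3T3 cells treated with compound for 48 or 72 hr at 37 °C.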
# FLuc inh: Photinus pyralis luciferase inhibition; P08659; purified P. pyralis luciferase, luminescence, biochemical; Potency, µM (titrated, usually from 115 µM), hits mostly inhibitors; 76,000 tested, 2.5% active; AID 1347043; further: nearly all actives have a fitted effect of over 65% in size
#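 Purified 10nM P. pyralis luciferase with 10uM D-luciferin and 10uM ATP in 50mM Tris acetate pH 7.5, 10mM Mg acetate, 0.01% Tween-20, 0.05% BSA. qHTS titration; luminescence read by CCD imager.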
# An asterisk follows results filed as active; i = inactive; ? = inconclusive; · = no result given; ! = a repeat was not active; [ ] = another dose, or the depositor's remark. Unless noted, the call rests on the fitted dose curve; in most records, active means well fitted curve in the direction sought with a large enough effect; inconclusive means small, poorly fitted or top-dose-only effect, or another doubt; inactive means no such curve, though single readings can be large; an effect the other way counts as inactive or inconclusive. On the % scale 0 is the no-effect control and ±100 the full control effect; potency means the concentration at half of the fitted maximal effect.
SMILES,GPT2 inh,HEK293 tox,NPR1 antag,3T3 cytotox,FLuc inh
CC(C)[C@H]1NC(=O)[C@@H]2[C@@H](NC(=O)NC3CCCCC3)CCN2C1=O,5%[88.5 µM],i,3%[70.6 µM],i,i
CN(c1ccccc1)c1cc(=O)c2ccnc(NCCc3ccccn3)c2o1,4%[88.5 µM],?,1%[70.6 µM],25µM*,i
CC(C)C[C@@H]1N[C@H](C(=O)N(C)CCC#N)Cc2c[nH]c3cccc1c23,3%[88.5 µM],-30%[172 µM],11%[70.6 µM],-14%[174 µM],i
CC1(C(=O)NCc2cccc(F)c2)COCc2cnc(Nc3ccccc3)nc21 (stereo unspecified),1%[88.5 µM],89µM*,-25%[70.6 µM],?,i
COc1ccc(C(=O)N[C@H]2C[C@@H](Cc3cc(CN(C)C)on3)C2(C)C)cc1,i,-19%[172 µM],-3%[70.6 µM],-16%[138 µM],i
CCOC(=O)Nc1ccc(NCc2ccc(F)cc2)nc1N,10µM*!,·,·,·,·
Cc1cnc(C(=O)N[C@@H]2CCC[C@@H]2C(=O)NCc2ccccc2F)cn1,-19%,4%,4%,1%,i
Cn1cc(CN2CCOc3cc([S+](=O)([O-])Nc4ccccc4)ccc3C2)cn1,3%[88.5 µM],?,-7%[70.6 µM],-21%[138 µM],i
CC(=O)N[C@H]1C[C@@H](c2nc(-c3ccc4c(c3)OCO4)no2)N(C)C1,-7%[88.5 µM],-14%[172 µM],1%[70.6 µM],-23%[174 µM],i
COc1ccc(CC(=O)N2CCC3(CC2)CC(N[S+](C)(=O)[O-])c2ccccc23)cc1 (stereo unspecified),0%,-9%,·,-13%,·
CCc1ccc(NC(=O)c2ccc(CN3C(=O)NC4(CCOCC4)C3=O)cc2)cc1,i,?,?,?,13µM*
COc1cccc(N2C(=O)NC(=NC3CCCCC3)C23CCCN(Cc2ccc(F)cc2)C3)c1 (stereo unspecified),i,?,·,40µM*,·
Cc1ccc([S+](=O)([O-])NC2CCN(Cc3cccc(-c4ccc(F)c(F)c4)c3)CC2)cc1,?,22µM*,·,16µM*,·
OC1CC(c2cc(NCCOc3ccccc3)ncn2)C1 (stereo unspecified),-4%,?,?,?,?
COc1ccc(-c2n[nH]c3c2CC(=O)N(CCOc2ccccc2)C3)cc1F,i,100µM*,-18%[70.6 µM],?,i
Cc1ccsc1-c1[nH]nc2ncc(-c3cccc(CO)c3)nc12,3%[88.5 µM],79µM*,-6%[70.6 µM],?,?
COc1cccc(C(=O)NC2CCN(c3nccc(Nc4ccccc4Cl)n3)CC2)c1,-15%,?,·,35µM*,·
Cn1ncc2c(C(=O)NC3CC3)cc(-c3ccc(Cl)cc3)nc21,?,?,·,79µM*,·
Cc1cc(C)cc(-c2ccc(CN3CCCC3C(=O)NC(C)C)cc2)c1 (stereo unspecified),i,50µM*,·,?,·
CC(=O)Nc1cccc(-c2cnc3n[nH]c(-c4ccc(F)cc4C)c3n2)c1,i,20µM*,-30%[70.6 µM],25µM*,i
O=C(NCCN1CCCC1)c1ccc(-c2ccc(N3CCSCC3)nc2)cc1,1%,?,-17%,?,14µM*
CN(C)CCNC(=O)c1nc2nc(-c3ccccc3)c(-c3cccc(Cl)c3)cc2n1C,-9%[88.5 µM],28µM*,-20%[70.6 µM],10µM*,i
O=C(c1nc2cccnc2n(Cc2ccccc2)c1=O)N1CCCC1,i,-6%[172 µM],·,-15%[138 µM],·
COCC(=O)N1CCN(C(=O)c2nc3cccnc3n(C3CC3)c2=O)CC1,4%,1%,·,-22%,·
O=C(C1CCCC1)N1CCC2(C1)C(=O)N(CCc1ccccc1)c1ccccc12 (stereo unspecified),2%,40µM*!,-3%,?,i
SMILES,GPT2 inh,HEK293 tox,NPR1 antag,3T3 cytotox,FLuc inh
CNC(=O)CCn1ncc2cc(OCc3ccccc3-c3cc(F)ccc3OC)ccc21,-8%[88.5 µM],79µM*,-19%[70.6 µM],?,40µM*
O=C(C1CCCN1Cc1ccc(-c2cncnc2)cc1)N1CCC(Cc2ccccc2)CC1 (stereo unspecified),i,?,·,?,·
COc1ccc(-c2noc(-c3nc(-c4ccccn4)no3)n2)cc1,i,9%,0%,i,i
O=C1CO[C@H]2CN(Cc3cccnc3)C[C@H]2N1Cc1cccc(C(F)(F)F)c1,-4%[88.5 µM],-14%[172 µM],-2%[70.6 µM],-25%[138 µM],i
COc1ccc(-c2ccnc3nc(CCc4ccc(OC)c(OC)c4)nn23)c(F)c1,-3%,45µM*,-19%,-29%,i
Fc1ccc(Nc2cnc3ccc(N4CCOCC4)nn23)cc1F,-11%[88.5 µM],?,0%[70.6 µM],?,i
CCc1noc(-c2cn(C3CCN(C(=O)c4ccc5c(c4)OCO5)CC3)nn2)n1,i,-11%,1%,-5%,i
CN(C)C(=O)c1ccc(-c2ncc3c(n2)OCCN(Cc2ccccc2)C3=O)cc1,?,?,1%[70.6 µM],-21%[138 µM],i
CCC(=O)N1CCc2c(C(=O)NCc3ccc(OC)cc3)cccc21,-3%,-17%,-2%,-16%,i
O=C(NCc1cccnc1)c1ccc2c(c1)n(Cc1ccccc1)c(=O)c1ccnn12,i,-13%,0%,-6%,i
COc1ccc(-c2nc(N3CCOCC3)cc3c2CN(Cc2ccccc2)C3=O)cc1,-8%[88.5 µM],?,-22%[70.6 µM],?,?
CC(C)=CCC[C@](C)(O[C@@H]1O[C@H](CO[C@@H]2O[C@H](CO)[C@@H](O)[C@H](O)[C@H]2O)[C@@H](O)[C@H](O)[C@H]1O)C1CC[C@]2(C)[C@@H]1[C@H](O)CC1[C@@]3(C)CC[C@H](O[C@@H]4O[C@H](CO)[C@@H](O)[C@H](O)[C@H]4O[C@@H]4O[C@H](CO)[C@@H](O)[C@H](O)[C@H]4O)C(C)(C)[C@@H]3CC[C@]12C (stereo partly specified),-28%[17.1 µM],·,·,·,·
CCOCCNc1nccc(C2(c3ccccc3Cl)CCNCC2)n1,?,-27%,6%,?,i
O=C(c1ccccc1F)N1CCN(CCn2nc3n(c2=O)CCCC3)CC1,·,1%,·,1%,·
COc1ncccc1-c1cnc2n[nH]c(-c3ccc4c(c3)OCO4)c2n1,4%[88.5 µM],45µM*,-19%[70.6 µM],45µM*,i
O=C(Cc1ccncc1)N1CCC2(CC1)NCCc1c2[nH]c2ccccc12,?,-5%,5%,-28%,i
O=C(NCC1CC1)c1cccc(OC2CN(Cc3ccc(F)cc3Cl)C2)c1,1%,?,?,40µM*,i
COc1ccccc1Nc1ccnc(N2CCC(C(=O)NCc3ccccc3)CC2)n1,i,?,·,?,·
COc1ccccc1-c1cccc(CN2CCC(NC(=O)c3ccc(C(F)(F)F)cc3)CC2)c1,-6%,22µM*,·,25µM*,·
C[C@]1(CO)[C@H]2Cc3sc(NC(=O)c4c(F)cccc4F)nc3[C@@H](CC(=O)NC3CC3)[C@]2(C)CC[C@H]1O,-1%,-2%,4%,-18%,i
COCC(=O)N1CCN(C(=O)c2nc3cccnc3n(-c3ccccc3OC)c2=O)CC1,2%,-1%,·,-16%,·
O=C1c2cc(N3CCOCC3)nc(-c3ccccc3)c2CN1Cc1ccccc1,3%[88.5 µM],50µM*,?,32µM*,i
CCCNc1cc(N2CCC(CCC(=O)NCC)CC2)ncn1,-2%,i,-14%,-7%,i

# Source: PubChem (National Center for Advancing Translational Sciences (NCATS))
